Screening data (PubChem)
D2 ag-1: activates the human D2 dopamine receptor; DiscoveRx PathHunter D2 beta-arrestin, luminescence, 90 min; 100% = 57 uM dopamine signal; activation, % (test concentration not listed); 0.084% of 360,000 active; AID 624465; in the data active = activation above about 40%; inconclusive = between about 15% and that limit
Target sequence (P14416 whole entry, looked up): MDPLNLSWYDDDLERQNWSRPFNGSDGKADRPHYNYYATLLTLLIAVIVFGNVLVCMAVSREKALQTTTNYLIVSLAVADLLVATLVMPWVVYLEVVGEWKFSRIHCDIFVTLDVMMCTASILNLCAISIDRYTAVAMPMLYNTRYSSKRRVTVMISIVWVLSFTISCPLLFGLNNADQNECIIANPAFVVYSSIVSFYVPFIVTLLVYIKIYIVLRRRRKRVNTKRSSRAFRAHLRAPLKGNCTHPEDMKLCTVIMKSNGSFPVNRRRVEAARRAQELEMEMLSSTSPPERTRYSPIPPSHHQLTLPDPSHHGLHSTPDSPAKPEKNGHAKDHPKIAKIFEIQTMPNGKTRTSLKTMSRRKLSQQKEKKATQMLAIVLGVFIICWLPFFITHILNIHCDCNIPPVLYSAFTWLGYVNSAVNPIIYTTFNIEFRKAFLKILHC
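Agonist mode: compounds alone added to overnight-plated D2 PathHunter cells for 90 min at 37 C, with 57 uM final dopamine (EC100) defining full response. Beta-arrestin recruitment detected by chemiluminescent reagent, read after 1 h at ambient temperature.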
D2 ag-2: D2 dopamine receptor (human) agonism; AID 485358; HEK293 T-REx D2 cells, calcium flux agonist mode; P14416; 0.53% of 340,000 active; activation, % at 2 µM;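 active = activation over 3 SD above normal in the single-dose calcium agonist read, cut at about 30% in these data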; note: 0% is about no effect
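Agonism is scored from calcium flux in a force-coupled, inducible HEK293 cell line expressing D2, read kinetically for 180 s after compound addition against dopamine controls.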
D2 PAM-1: human D2 receptor positive allosteric modulation; potentiation, % (concentration not given with the values); AID 624464; P14416; DiscoveRx D2 beta-arrestin cells, luminescence, 90 min; 100% = 57 uM dopamine signal; 0.23% of 360,000 active; in the data active = potentiation above about 50%; inconclusive = mostly about 30% to 49%
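PathHunter beta-arrestin assay in DiscoveRx D2 cells. Compounds were added with an EC20 of dopamine (50 nM final) for 90 min at 37 deg C. Luminescence was read 1 h after detection reagent, with 57 uM dopamine as the EC100 control.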
D2 antagonist: antagonizes the human D2 dopamine receptor. P14416. HEK293 TREx D2 cells, calcium flux, dopamine EC80. inhibition, % at 10 µM. 2% of 340,000 active. AID 485344; in the data active = inhibition above about 30%; inactive = below that, where a call was filed; note: 0% is about no effect
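Compounds are added to dye-loaded, induced HEK293 T-REx cells coupled to calcium release via D2; after a 3 min kinetic read an EC80 dopamine stimulus is given and fluorescence is recorded for 3 more min.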
D2 PAM-2: D2 dopamine receptor (human) potentiation | P14416 | HEK293 T-REx D2, calcium flux, EC20 dopamine potentiation | potentiation, % at 10 µM | 0.34% of 340,000 active | AID 485347;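 active = potentiation over 3 SD above the plate norm, cut at about 30% in these data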; note: 0% is about no effect
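Tetracycline-induced HEK293 T-REx cells force-coupled to calcium signalling expressed D2; compounds were pin-added after a 10 s baseline, read kinetically 180 s, then an EC20 dopamine challenge followed with a further 180 s calcium read.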
* hit, by the source's call; ? = inconclusive; . = not tested or not shown. Rows were chosen to be rich in hits. Some 2.4% of all compounds tested hit in one or more screens of this group.

SMILES | D2 ag-1 | D2 ag-2 | D2 PAM-1 | D2 antagonist | D2 PAM-2
CC(C)(C)c1ccc(C(=O)NCC(c2cccs2)S(=O)(=O)c2ccc(F)cc2)cc1 (stereo not drawn) | . | 0 | . | . | 21
Cc1cc(C)nc(NC(C)(C)C(=O)O)n1 | 2 | -1 | -6 | 32* | -17
N#CC1=C(N)Oc2n[nH]c(-c3cccnc3)c2C1c1ccc([N+](=O)[O-])o1 (stereo not drawn) | 9 | 1 | 55* | 8 | 6
Cc1cc(C)c(NC(=O)CN2C(=O)CCn3nc(-c4cccn4C)cc32)c(C)c1 | . | 1 | . | . | 3
COc1ccc(N2CCN(C(=O)CCn3cnc4onc(-c5ccc(F)cc5)c4c3=O)CC2)cc1 | . | -1 | . | . | 2
CCNCc1ccccc1OCc1ccccc1 | -1 | 0 | -10 | 6 | -10
COc1ccccc1NC(=O)C1=C(C)Nc2nc(SCc3ccccc3Cl)nn2C1c1cccnc1 (stereo not drawn) | . | 0 | . | . | 2
CSC1=NSC2=NC(=O)/C(=C/c3coc4ccc(O)cc4c3=O)C(=N)N12 | 7 | 48* | 28 | -5 | 1
S=C(Nc1ccc(Cl)cc1)NC1CC2CCC(C1)N2Cc1ccccc1 (stereo not drawn) | 4 | 3 | -24 | 93* | -28
CCC(=O)Nc1cc2c3c(c1)CCN3C(=O)CC2 | -4 | 1 | -7 | 33* | 6
CC(C)(C)CN1CCC(Oc2cccc(C(=O)N3CCNC(=O)C3(C)C)c2)CC1 | -4 | 0 | -13 | 32* | 7
COc1cccc2sc(N(CCN(C)C)C(=O)/C=C/c3cccs3)nc12 | 1 | 0 | -22 | -6 | -19
C/C(=N\NC(=O)c1ccc(Br)cc1)C1C(=O)c2ccccc2C1=O | -2 | 3 | -14 | -2 | -4
CCOc1ccc(N/C=C/C(=O)c2ccc(OC)cc2)cc1 | -2 | 0 | -3 | 2 | 1
CC1CCC2(CC1)NC(=O)N(NC(=O)c1cccc(N(C)C)c1)C2=O (stereo not drawn) | 2 | 0 | -1 | 33* | -9
CCOC(=O)C(Cc1cc(C(C)=O)ccc1OC(C)C)C(=O)OCC | 0 | -3 | -17 | 54* | -4
COc1ccc(NC(=O)CCC(=O)Nc2ccc3nc(N4CCOCC4)cc(C)c3c2)c(OC)c1 | 4 | 0 | -1 | 16 | -7
COc1cccc(C(=O)NC2CCCC2)c1 | 6 | 0 | -9 | -1 | 0
CCCCNc1nc2c(S(=O)(=O)c3ccc(C)cc3)nnn2c2ccsc12 | . | 1 | . | . | 2
CCCC(=O)Nc1nc2nc(-c3ccccc3)cc(=O)n2[nH]1 | -1 | 0 | -7 | 32* | 3
CCCNCC1COc2ccccc2O1 (stereo not drawn) | 0 | 13 | -14 | 33* | -29
Cc1cc(C)cc(NC(=O)C/C(N)=N/O)c1 | 3 | 0 | 9 | 71* | -10
Cc1ccc(C(=O)Nc2ccc3oc(-c4ccncc4)nc3c2)c(Cl)c1 | . | -1 | . | . | 5
CC(=O)c1cc(-c2ccc(F)cc2)n(CCC(=O)NC2CCCCC2)c1C | . | 1 | . | . | -6
Cc1c(Cl)c(C(=O)NNC(=S)NCc2ccco2)nn1C | -1 | 0 | -1 | 35* | 2
SMILES | D2 ag-1 | D2 ag-2 | D2 PAM-1 | D2 antagonist | D2 PAM-2
COc1ccc(CN2CCC(CO)(Cc3ccccc3)CC2)cc1Cn1cccn1 | -6 | -1 | -5 | 37* | -18
Cc1sc2nc(SCc3nc(-c4ccccc4)no3)n(-c3ccccc3)c(=O)c2c1C | -3 | 0 | 5 | 9 | 34*
COc1ccc(C)cc1NC(=O)C1COc2ccccc2C1 (stereo not drawn) | . | 1 | . | . | -3
OCCN1CCN(c2ncnc3sc4c(c23)CCCC4)CC1 | 7 | 1 | -4 | 0 | 16
CCC(=O)NC1=C(NC(C)c2ccccc2)C(=O)c2ccccc2C1=O (stereo not drawn) | 6 | 0 | ? | -15 | 3
COc1ccccc1C1CCN(Cc2c(C)[nH]c3ccccc23)CC1 | 1 | -1 | -17 | 56* | -16
COc1cc(C(=O)Nc2nc(C)c(Cc3ccc4c(c3)OCO4)s2)cc(OC)c1OC | -3 | 0 | -6 | 40* | -11
O=C(CCCN1CCC(C(=O)c2ccc(F)cc2)CC1)c1ccc(F)cc1 | -3 | -3 | -5 | 71* | -19
Cc1ccccc1OCC(=O)Nc1ccccc1-c1ccccc1NC(=O)COc1ccccc1C | -4 | 0 | -20 | -1 | -3
Cc1ccn2c(=O)c(NC(=O)c3cccc([N+](=O)[O-])c3C)c(C)nc2c1 | . | . | . | . | 8
CC1CCCN(CCCNC(=O)c2ccc(NC(=O)C3=CSCCO3)cc2)C1 (stereo not drawn) | -1 | 0 | -18 | -2 | 0
N#C/C(=C/c1ccncc1)c1nc2ccccc2s1 | 8 | 30* | -7 | 4 | -2
CCC(=O)NC1=C(Cl)C(=O)C(NC(=O)CC)=C(Cl)C1=O | 42* | 2 | -60 | -8 | 1
CCOc1ccc(-n2c(=O)c3sc4ccccc4c3n(Cc3cccc(C)c3)c2=O)cc1 | . | -1 | . | . | 2
Cc1cccc(N(C(=O)c2sc(C)nc2C)C(C(=O)NCc2ccco2)c2ccccc2)c1 (stereo not drawn) | -3 | 0 | -5 | 45* | 1
O=[N+]([O-])c1nn(-c2cccc(Cl)c2)n(O)c1=NCc1cccnc1 | ? | -1 | 59* | 0 | 0
CNC(=O)CSc1nnnn1-c1cc(C)ccc1C | -4 | -1 | -13 | 4 | 46*
CCOc1ccc(N2C(=O)CN=C2Nc2ccccc2Cl)cc1 | -2 | 0 | -13 | -5 | -7
CC(CC(=O)Nc1ccc(F)cc1)S(=O)(=O)c1cc2c3c(c1)CCN3C(=O)CC2 (stereo not drawn) | . | 0 | . | . | .
O=C(NCc1ccccc1)c1ccc2c(c1)C(=O)N(CC1CCCO1)C2=O (stereo not drawn) | 4 | -1 | -5 | 31* | -10
N#CC1=C(N)N2C(=C(C#N)C1c1cccc(Br)c1)Nc1ccccc12 (stereo not drawn) | 5 | 11 | 5 | 39* | -7
N#C/C(=C\c1ccc(-c2ccccc2[N+](=O)[O-])o1)C(=O)Nc1nc(-c2cccs2)cs1 | -9 | 0 | -38 | 32* | 16
Cc1c(CN2CCCC(C(=O)Nc3cccc(-n4cccn4)c3)C2)cnn1C (stereo not drawn) | -3 | -3 | -19 | 47* | -17
Cc1ccc(Cn2c(=O)c3cccnc3n(CC(=O)Nc3cc(Cl)ccc3C)c2=O)cc1 | . | 0 | . | . | 6
Cc1ccc2[nH]c(=O)c(CN(Cc3ccco3)C(=O)c3ccncc3)cc2c1 | 0 | 0 | -2 | -2 | 0
O=C(COC(=O)c1cc[n+]([O-])cc1)Nc1ccc(Br)cc1 | 2 | -1 | -2 | -24 | -2
CCOC(=O)c1c(C)n(-c2ccccc2)c2ccc(OC(=O)COc3ccc(Cl)cc3)cc12 | . | 2 | . | . | -3
